In the supplement of paper PMC6897291:
Where a name gives a salt, the structure may show the parent alone.

system: U-2932; experiment: growth inhibition by drug alone (1 - RLU/untreated control) (fraction); higher = stronger inhibition; settings: 1000 nM; time (day): 5; 177Lu-lilotomab satetraxetan 0 ug/ml
Summary of the method: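 With or without 18 h pretreatment by a radiolabelled anti-CD37 antibody conjugate (~600 MBq/mg; 0.5 µg/ml RIVA, 1 µg/ml U-2932), RIVA and U-2932 cells were washed and plated at 3,000 cells/well. Pre-printed compound doses were 10/100 nM for RIVA and 10/1,000 nM for U-2932. Growth inhibition uses RealTime-Glo RLU relative to the untreated no-drug wells. The calculation is 1 − RLU/mean of 48 such wells per plate, with reads daily from day 3 after 1 h at 37°C.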

Row | SMILES | growth inhibition by drug alone
1 | CCc1c2c(nc3ccc(OC(=O)N4CCC(N5CCCCC5)CC4)cc13)-c1cc3c(c(=O)n1C2)COC(=O)[C@]3(O)CC [Irinotecan HCl Trihydrate (Campto)] | 0.96
2 | S=C(NCc1ccc2c(c1)OCO2)N1CCN(c2ncnc3c2oc2ccccc23)CC1 [Amuvatinib (MP-470)] | 0.474
3 | COc1ccc2c3n(c(=NC(=O)c4cccnc4)nc2c1OC)CCN3 | 0.0515
4 | C#Cc1cccc(Nc2ncnc3cc(OCCOC)c(OCCOC)cc23)c1 [Erlotinib HCl] | 0.655
5 | Cc1ccc(-c2cc(C(F)(F)F)nn2-c2ccc(S(N)(=O)=O)cc2)cc1 [Celecoxib] | -0.0383
6 | N#CC[C@H](C1CCCC1)n1cc(-c2ncnc3[nH]ccc23)cn1 | -0.111
7 | CCc1cncnc1N1CCN(Cc2nc3ccc(C(F)(F)F)cc3[nH]2)CC1 | 0.0246
8 | CCN(CC)C(=S)SSC(=S)N(CC)CC [Disulfiram (Antabuse)] | 0.981
9 | CC(C)[C@H](C(=O)Nc1ccc(C(=O)NO)cc1)c1ccccc1 | 0.973
10 | CC(=O)O[C@]1(C(C)=O)CC[C@H]2[C@@H]3C=C(C)C4=CC(=O)CC[C@]4(C)[C@H]3CC[C@@]21C [Megestrol Acetate] | 0.0515
11 | COc1cc2ncnc(Nc3cccc(Br)c3)c2cc1OC | -0.044
12 | N#Cc1ccc(C(c2ccc(C#N)cc2)n2cncn2)cc1 [Letrozole] | -0.0553
13 | CC(=O)c1c(C)c2cnc(Nc3ccc(N4CCNCC4)cn3)nc2n(C2CCCC2)c1=O | -0.082
14 | COc1cccc2c1C(=O)c1c(O)c3c(c(O)c1C2=O)C[C@@](O)(C(=O)CO)C[C@@H]3O[C@H]1C[C@H](N)[C@H](O)[C@H](C)O1 [Doxorubicin (Adriamycin)] | 0.986
15 | CC(C)(C)c1[nH]cnc1/C=c1\[nH]c(=O)/c(=C/c2ccccc2)[nH]c1=O [NPI-2358 (Plinabulin)] | 0.974
16 | COc1cc(Nc2ncc3c(n2)-c2ccc(Cl)cc2C(c2c(F)cccc2OC)=NC3)ccc1C(=O)O [MLN8237 (Alisertib)] | 0.153
17 | O=c1[nH]cc(F)c(=O)[nH]1 [Adrucil (Fluorouracil)] | 0.00587
18 | CC(C)c1ccc(Cn2ccc3c4c(N)nc(NC5CC5)nc4ccc32)cc1 | 0.982
19 | CC/C(=C(\c1ccccc1)c1ccc(OCCN(C)C)cc1)c1ccccc1 [Tamoxifen Citrate (Nolvadex)] | -0.0226
20 | Cn1cc(C2=C(c3ccc(Cl)cc3Cl)C(=O)NC2=O)c2ccccc21 | -0.0762
21 | c1ccc(-c2nn3c(c2-c2ccnc4cc(OCCN5CCOCC5)ccc24)CCC3)nc1 | -0.0928
22 | O=C(NCCS(=O)(=O)c1ccc(C(F)(F)F)cn1)c1ccc(Cl)cc1 | -0.0415
23 | Cc1ccc(S(=O)(=O)C=CC#N)cc1 | 0.058
24 | CCC1=C[C@@H]2CN(C1)Cc1c([nH]c3ccccc13)[C@@](C(=O)OC)(c1cc3c(cc1OC)N(C)[C@H]1[C@@](O)(C(=O)OC)[C@H](OC(C)=O)[C@]4(CC)C=CCN5CC[C@]31[C@@H]54)C2 [Vinorelbine (Navelbine)] | 0.98
25 | Cc1cc(Nc2cc(N3CCN(C)CC3)nc(/C=C/c3ccccc3)n2)n[nH]1 | 0.0189
26 | CN(N=O)C(=O)N[C@@H](C=O)[C@@H](O)[C@H](O)[C@H](O)CO [Streptozotocin (Zanosar)] | -0.109

same assay, conditions: 1000 nM; time (day): 6; 177Lu-lilotomab satetraxetan 0 ug/ml

Row | SMILES | growth inhibition by drug alone
27 | COc1ccc(S(=O)(=O)Nc2cccnc2Nc2ccc(O)cc2)cc1 | 0.948
28 | C[C@]12CCC(=O)C=C1CC[C@@H]1[C@@H]2[C@@H](O)C[C@@]2(C)[C@H]1CC[C@]2(O)C(=O)CO [Hydrocortisone (Cortisol)] | 0.167
29 | COc1cc(OC2CCN(C)CC2)ccc1Nc1ncc2c(n1)n(C1CCCC1)c(=O)n2C | -0.247
30 | Nc1nc(F)nc2c1ncn2[C@@H]1O[C@H](CO)[C@@H](O)[C@@H]1O [Fludarabine (Fludara)] | -0.0258
31 | Nc1nc(Nc2ccc(S(N)(=O)=O)cc2)nn1C(=O)c1c(F)cccc1F | 0.477
32 | Nc1ncn([C@@H]2O[C@H](CO)[C@@H](O)[C@H]2O)c(=O)n1 [Azacitidine (Vidaza)] | 0.17
33 | COc1cc2nccc(Oc3ccc(NC(=O)NC4CC4)c(Cl)c3)c2cc1C(N)=O [E7080 (Lenvatinib)] | 0.0893
34 | Nc1ccn([C@@H]2O[C@H](CO)[C@@H](O)[C@@H]2O)c(=O)n1 [Cytarabine] | 0.6
35 | Nc1cccc2c1C(=O)N(C1CCC(=O)NC1=O)C2=O (centres undefined) [Pomalidomide] | 0.309
36 | CN(C)c1nc(N(C)C)nc(N(C)C)n1 [Altretamine (Hexalen)] | 0.0216
37 | Cc1[nH]c(/C=C2\C(=O)Nc3ccc(S(=O)(=O)N(C)c4cccc(Cl)c4)cc32)c(C)c1C(=O)N1CCN(C)CC1 | 0.0376
38 | O=C(O[C@@H]1Cc2c(O)cc(O)cc2O[C@@H]1c1cc(O)c(O)c(O)c1)c1cc(O)c(O)c(O)c1 [(-)-Epigallocatechin gallate] | -0.12
39 | CCc1c2c(nc3ccc(OC(=O)N4CCC(N5CCCCC5)CC4)cc13)-c1cc3c(c(=O)n1C2)COC(=O)[C@]3(O)CC [Irinotecan HCl Trihydrate (Campto)] | 0.976
40 | S=C(NCc1ccc2c(c1)OCO2)N1CCN(c2ncnc3c2oc2ccccc23)CC1 [Amuvatinib (MP-470)] | 0.434
41 | COc1ccc2c3n(c(=NC(=O)c4cccnc4)nc2c1OC)CCN3 | 0.0321
42 | C#Cc1cccc(Nc2ncnc3cc(OCCOC)c(OCCOC)cc23)c1 [Erlotinib HCl] | 0.621
43 | Cc1ccc(-c2cc(C(F)(F)F)nn2-c2ccc(S(N)(=O)=O)cc2)cc1 [Celecoxib] | -0.0538
44 | N#CC[C@H](C1CCCC1)n1cc(-c2ncnc3[nH]ccc23)cn1 | -0.125
45 | CCc1cncnc1N1CCN(Cc2nc3ccc(C(F)(F)F)cc3[nH]2)CC1 | -0.253

Row | SMILES | growth inhibition by drug alone
46 | CCN(CC)C(=S)SSC(=S)N(CC)CC [Disulfiram (Antabuse)] | 0.981
47 | CC(C)[C@H](C(=O)Nc1ccc(C(=O)NO)cc1)c1ccccc1 | 0.98
48 | CC(=O)O[C@]1(C(C)=O)CC[C@H]2[C@@H]3C=C(C)C4=CC(=O)CC[C@]4(C)[C@H]3CC[C@@]21C [Megestrol Acetate] | -0.0501
49 | COc1cc2ncnc(Nc3cccc(Br)c3)c2cc1OC | -0.226
50 | N#Cc1ccc(C(c2ccc(C#N)cc2)n2cncn2)cc1 [Letrozole] | -0.0728
51 | CC(=O)c1c(C)c2cnc(Nc3ccc(N4CCNCC4)cn3)nc2n(C2CCCC2)c1=O | -0.259
52 | COc1cccc2c1C(=O)c1c(O)c3c(c(O)c1C2=O)C[C@@](O)(C(=O)CO)C[C@@H]3O[C@H]1C[C@H](N)[C@H](O)[C@H](C)O1 [Doxorubicin (Adriamycin)] | 0.988
53 | CC(C)(C)c1[nH]cnc1/C=c1\[nH]c(=O)/c(=C/c2ccccc2)[nH]c1=O [NPI-2358 (Plinabulin)] | 0.98
54 | COc1cc(Nc2ncc3c(n2)-c2ccc(Cl)cc2C(c2c(F)cccc2OC)=NC3)ccc1C(=O)O [MLN8237 (Alisertib)] | 0.291
55 | O=c1[nH]cc(F)c(=O)[nH]1 [Adrucil (Fluorouracil)] | -0.153
56 | CC(C)c1ccc(Cn2ccc3c4c(N)nc(NC5CC5)nc4ccc32)cc1 | 0.985
57 | CC/C(=C(\c1ccccc1)c1ccc(OCCN(C)C)cc1)c1ccccc1 [Tamoxifen Citrate (Nolvadex)] | 0.0641
58 | Cn1cc(C2=C(c3ccc(Cl)cc3Cl)C(=O)NC2=O)c2ccccc21 | -0.00785
59 | c1ccc(-c2nn3c(c2-c2ccnc4cc(OCCN5CCOCC5)ccc24)CCC3)nc1 | -0.157
60 | O=C(NCCS(=O)(=O)c1ccc(C(F)(F)F)cn1)c1ccc(Cl)cc1 | 0.00213
61 | Cc1ccc(S(=O)(=O)C=CC#N)cc1 | -0.0332
62 | CCC1=C[C@@H]2CN(C1)Cc1c([nH]c3ccccc13)[C@@](C(=O)OC)(c1cc3c(cc1OC)N(C)[C@H]1[C@@](O)(C(=O)OC)[C@H](OC(C)=O)[C@]4(CC)C=CCN5CC[C@]31[C@@H]54)C2 [Vinorelbine (Navelbine)] | 0.983
63 | Cc1cc(Nc2cc(N3CCN(C)CC3)nc(/C=C/c3ccccc3)n2)n[nH]1 | 0.221
64 | CN(N=O)C(=O)N[C@@H](C=O)[C@@H](O)[C@H](O)[C@H](O)CO [Streptozotocin (Zanosar)] | -0.156
